# Test results: PubChem BioAssay
# Values joined by “and” are separate entries in the source; they are usually repeats but may differ in a detail not shown here. Identical values can stand only once. Records with an inconclusive call do not appear. Active and inactive are the calls of the source. Unless noted, the limit is not given here; nearly all actives have AC50 up to about 26 µM.
# Experiments:
# [1] = reducers of polyQ inclusions in PC12 cells, cell-based, NGF-treated PC12, GFPQ80 (AID 1614); settings: PC12 NGF-treated GFP-polyQ80 inclusion reduction;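 also: lower means fewer inclusions and 0 means no inclusions at all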
# [2] = hESC survival regulators, cell-based (AID 493140; call rule not given here;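 also: cells exposed to compounds for four days before counting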); settings: human embryonic stem cell survival screen; stronger effect = higher value
# [3] = test system: Hepatitis C virus NS3 helicase; assay: HCV NS3 helicase inhibitors, primary screen, biochemical, fluorescence polarization, LOPAC1280 library (AID 687035; in the data active = inhibition above about 37%); settings: Purified HCV NS3 helicase, Cy5-dT15 ssDNA binding fluorescence polarization; stronger effect = higher value; concentration not given here
# [4] = Cy5 fluorescence quenching or enhancement artefacts, artefact control for HCV NS3 helicase inhibitor project, biochemical, LOPAC1280 (AID 687037; call rule not given here); settings: Cy5-DNA-NS3h complex fluorescence interference counterscreen
# [5] = growth inhibition of DIPG glioma cells, dose response, cell-based, SU-DIPG-XVII, MIPE5.0, CellTiter-Glo, qHTS (AID 1347060); settings: SU-DIPG-XVII viability, CellTiter-Glo ATP luminescence
# [6] = growth inhibition of DIPG glioma cells, dose response, cell-based, SU-DIPG-XIII, MIPE4.0, CellTiter-Glo, qHTS (AID 1347061; cut-off not given, nearly all actives have AC50 up to about 37 µM;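 also: cells exposed to compound for 48 hours before readout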); settings: SU-DIPG-XIII viability, CellTiter-Glo ATP luminescence
# [7] = growth inhibition of DIPG glioma cells, dose response, cell-based, JHH-DIPG-1, MIPE4.0, CellTiter-Glo, qHTS (AID 1347062; cut-off not given, nearly all actives have AC50 up to about 27 µM); settings: JHH-DIPG-1 viability, CellTiter-Glo ATP luminescence
# [8] = growth inhibition of DIPG glioma cells, dose response, cell-based, SU-DIPG-IV, MIPE4.0, CellTiter-Glo, qHTS (AID 1347063; cut-off not given, nearly all actives have AC50 up to about 30 µM;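 also: compound exposure lasted 48 hours before the viability readout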); settings: SU-DIPG-IV viability, CellTiter-Glo ATP luminescence
# [9] = viability loss in pontine glioma line – cell-based, SU-DIPG-XXV, MIPE5.0, CellTiter-Glo, qHTS, dose response (AID 1347065); settings: CellTiter-Glo ATP luminescence;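 also: cells exposed to compound for 48 hours before ATP readout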
# [10] = SU-DIPG-VI glioma cell viability, MIPE4.0 library, CellTiter-Glo luminescence, qHTS (AID 1347066; cut-off not given, nearly all actives have AC50 up to about 30 µM;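 also: cells exposed to compound for 48 hours before readout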); settings: CellTiter-Glo ATP luminescence
# [11] = JHH-DIPG-1 glioma cell viability, MIPE5.0 library, CellTiter-Glo luminescence, qHTS (AID 1347067); settings: JHH-DIPG-1 glioma viability, CellTiter-Glo ATP luminescence;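 also: cells exposed to compound for 48 hours before readout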
# [12] = SU-DIPG-XXV glioma cell viability, MIPE5.0 library, qHTS (AID 1347068; cut-off not given, nearly all actives have IC50 up to about 30 µM)
# [13] = phospholipid biosynthesis inhibitors in animal cells, primary screen, cell-based, LOPAC library, screen 4 (AID 1347384; call rule not given here); settings: phospholipid biosynthesis inhibition screen, at 10 µM
# [14] = HDN33 neuroblastoma growth inhibition, cell-based, chromothripsis tumors, cisplatin or BGB combos (AID 1671450; in the data active = inhibition above about 80%;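 also: cells exposed to compound for four days; 0% = vehicle DMSO and 100% = cell killing by high DMSO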); settings: HDN33 neuroblastoma cells, stronger effect = higher value
# [15] = LFS_MB_1R medulloblastoma cell growth inhibition, synergistic combos for chromothripsis tumors, cisplatin or BGB combos (AID 1671452; in the data active = inhibition above about 80%;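 also: cells exposed for 96 hours before readout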); settings: LFS_MB_1R medulloblastoma cells, stronger effect = higher value
# [16] = HTB85 osteosarcoma cell growth inhibition, synergistic combos for chromothripsis tumors, BGB or cisplatin IC20 combos (AID 1671453; in the data active = inhibition above about 80%;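 also: cells exposed for 96 hours before readout; 0% = vehicle DMSO and 100% = high DMSO killing control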); settings: HTB85 osteosarcoma cells, drug combinations, stronger effect = higher value
# [17] = MDA-MB-436 breast carcinoma cell growth inhibition, synergistic combos for chromothripsis tumors, BGB or cisplatin combos (AID 1671458; call rule not given here;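 also: cells exposed for 96 hours; 0% = vehicle DMSO and 100% = killing by high DMSO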); settings: MDA-MB-436 breast carcinoma growth inhibition, drug combinations, stronger effect = higher value
# [18] = growth inhibition of BT084 medulloblastoma cells, cell-based, ICGC_MB145, cisplatin and BGB IC40 combos (AID 1671461; in the data active = inhibition above about 80%;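 also: cells exposed to drugs for 96 hours; 0% = vehicle DMSO and 100% = high DMSO full killing control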); settings: drug combinations, stronger effect = higher value
# [19] = growth inhibition of RCMB18 medulloblastoma cells, cell-based, cisplatin and BGB IC40 combos (AID 1671462; in the data active = inhibition above about 80%;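 also: cells exposed to compound for four days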); settings: stronger effect = higher value
# [20] = growth inhibition of CRL1545 osteosarcoma cells, cell-based, cisplatin and BGB IC20 combos (AID 1671464; in the data active = inhibition above about 80%;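 also: cells exposed to compound for 96 hours before readout; 0% = vehicle DMSO and 100% = high DMSO killing control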); settings: stronger effect = higher value
# [21] = measured here: with BGB IC20 combination, at 0.5 µM
# [22] = measured here: with cisplatin IC20 combination, at 0.5 µM
# [23] = measured here: combination with BGB IC40, at 0.05 µM
# [24] = measured here: combination with cisplatin, at 0.5 µM
# [25] = measured here: combination with cisplatin, at 5 µM
# [26] = measured here: with BGB IC20, at 0.5 µM
# [27] = measured here: with BGB IC20, at 5 µM
# [28] = measured here: with cisplatin IC20, at 0.5 µM
# [29] = measured here: with cisplatin IC20, at 5 µM
# [30] = measured here: BGB combination, at 0.5 µM
# [31] = measured here: BGB combination, at 5 µM
# [32] = measured here: cisplatin combination, at 0.5 µM
# [33] = measured here: cisplatin combination, at 5 µM
# [34] = cisplatin combination, at 0.5 µM
# [35] = measured here: BGB IC40 combination 0.05 uM, at 0.05 µM
# [36] = measured here: BGB IC40 combination, at 0.05 µM
structure (smiles),measurement,setting,value
CCCCNc1cc(C(=O)O)cc(S(N)(=O)=O)c1Oc1ccccc1,inclusion score,[1],2
same,survival,[2],12.6 (inactive)
same,inhibition,[3],-3% (inactive)
same,fluorescence ratio (interference),[4],0.9 (inactive)
same,outcome,[5],inactive
same,outcome,[6],inactive
same,outcome,[7],inactive
same,outcome,[8],inactive
same,outcome,[9],inactive
same,outcome,[10],inactive
same,outcome,[11],inactive
same,outcome,[12],inactive
same,outcome,[13],inactive
CCCc1nc2c(C)cc(-c3nc4ccccc4n3C)cc2n1Cc1ccc(-c2ccccc2C(=O)O)cc1,outcome,[5],inactive
same,outcome,[6],inactive
same,outcome,[7],inactive
same,outcome,[8],inactive
same,outcome,[9],inactive
same,outcome,[10],inactive
same,outcome,[11],inactive
same,outcome,[12],inactive
CCCc1cc(=O)[nH]c(=S)[nH]1,inclusion score,[1],2
same,survival,[2],31.3 (inactive)
same,outcome,[5],inactive
same,outcome,[6],inactive
same,outcome,[7],inactive
same,outcome,[8],inactive
same,outcome,[9],inactive
same,outcome,[10],inactive
CC1=NS(=O)(=O)c2cc(Cl)ccc2N1,survival,[2],11.5 (inactive)
same,inhibition,[3],-1% (inactive)
same,fluorescence ratio (interference),[4],1 (inactive)
same,outcome,[13],inactive
O=C(O)CCCc1ccccc1,inhibition,"[14]; BGB combo, at 5 µM",-16.9%
same,inhibition,[14]; at 0.5 µM,-18.6% (inactive)
same,inhibition,"[14]; cisplatin combo, at 5 µM",0.505%
same,inhibition,[14]; [21],-6.08%
same,inhibition,[14]; [22],-19.1%
same,inhibition,"[14]; single agent, at 5 µM",-3.58%
same,inhibition,[15]; at 0.5 µM,-18.6% (inactive)
same,inhibition,[15]; [23],-25.4%
same,inhibition,[15]; [24],-26.8%
same,inhibition,[15]; [25],-16.2%
same,inhibition,[16]; at 0.5 µM,-13.7% (inactive)
same,inhibition,[16]; [26],-24.4%
same,inhibition,[16]; [27],-45.4%
same,inhibition,[16]; [28],-14.6%
same,inhibition,[16]; [29],-12.8%
same,inhibition,"[16]; single agent, at 5 µM",-16.3%
same,inhibition,[17]; at 0.5 µM,-11.5% (inactive)
same,inhibition,[17]; [30],-6.89%
same,inhibition,[17]; [31],-6.08%
same,inhibition,[17]; [32],-24.1%
same,inhibition,[17]; [33],-11.2%
same,inhibition,[18]; at 0.5 µM,-24.2% (inactive)
same,inhibition,[18]; [34],2.11%
same,inhibition,"[18]; cisplatin combination, at 5 µM",-2.13%
same,inhibition,[18]; [35],-5.38%
same,inhibition,"[18]; single agent, at 5 µM",-9.5%
same,inhibition,[19]; at 0.5 µM,-15.3% (inactive)
same,inhibition,"[19]; cisplatin combo, at 5 µM",-6.28%
same,inhibition,[19]; [36],-18%
same,inhibition,[19]; [24],-7.69%
same,inhibition,"[19]; single agent, at 5 µM",28.4%
same,inhibition,[20]; at 0.5 µM,-23.7% (inactive)
same,inhibition,[20]; [21],-4.31%
same,inhibition,[20]; [22],-36.4%
same,inhibition,"[20]; single agent, at 0.05 µM",-12.3%
same,inhibition,"[20]; single agent, at 5 µM",9.33%
O=C(O)c1cccnc1,inclusion score,[1],2
same,survival,[2],4 (inactive)
same,outcome,[5],inactive
same,outcome,[6],inactive
same,outcome,[7],inactive
same,outcome,[9],inactive
same,outcome,[10],inactive
same,outcome,[11],inactive
same,outcome,[12],inactive
COc1ccccc1OCCNCC(O)COc1cccc2[nH]c3ccccc3c12 (configuration not stated),inhibition,[3],-2% (inactive)
same,fluorescence ratio (interference),[4],1 (inactive)
same,outcome,[7],inactive
same,outcome,[13],inactive
CC1Cc2ccccc2N1NC(=O)c1ccc(Cl)c(S(N)(=O)=O)c1 (configuration not stated),inclusion score,[1],2
same,outcome,[5],inactive
same,outcome,[6],inactive
same,outcome,[7],inactive
same,outcome,[8],inactive
same,outcome,[11],inactive
same,outcome,[12],inactive
CC(COc1ccccc1)N(CCCl)Cc1ccccc1 (configuration not stated),survival,[2],5.08 (inactive)
same,inhibition,[3],-1% (inactive)
same,fluorescence ratio (interference),[4],1 (inactive)
same,outcome,[5],inactive
same,outcome,[6],inactive
same,outcome,[7],inactive
same,outcome,[9],inactive
same,outcome,[10],inactive
same,outcome,[11],inactive
same,outcome,[12],inactive
COc1ccc(Cl)cc1C(=O)NCCc1ccc(S(=O)(=O)NC(=O)NC2CCCCC2)cc1,inclusion score,[1],2
same,survival,[2],5.42 (inactive)
same,inhibition,[3],1% (inactive)
same,fluorescence ratio (interference),[4],1 (inactive)
same,outcome,[13],inactive
CC(=O)CC(c1ccccc1)c1c(O)c2ccccc2oc1=O (configuration not stated),inclusion score,[1],2
same,outcome,[5],inactive
same,outcome,[6],inactive
same,outcome,[8],inactive
same,outcome,[9],inactive
same,outcome,[10],inactive
same,outcome,[11],inactive
same,outcome,[12],inactive
COCCOC(=O)C1=C(C)NC(C)=C(C(=O)OC(C)C)C1c1cccc([N+](=O)[O-])c1 (configuration not stated),survival,[2],3 (inactive)
same,inhibition,[3],-4% (inactive)
same,fluorescence ratio (interference),[4],0.9 (inactive)
same,outcome,[13],inactive
O=c1[nH]cnc2[nH]ncc12,inclusion score,[1],2
same,inhibition,[3],-4% (inactive)
same,fluorescence ratio (interference),[4],0.9 (inactive)
same,outcome,[5],inactive
same,outcome,[6],inactive
same,outcome,[7],inactive
same,outcome,[8],inactive
same,outcome,[10],inactive
same,outcome,[11],inactive
same,outcome,[12],inactive
same,outcome,[13],inactive
CC(C)Cc1ccc(C(C)C(=O)O)cc1 (configuration not stated),inclusion score,[1],2
same,inhibition,[3],-2% (inactive)
same,fluorescence ratio (interference),[4],1 (inactive)
same,outcome,[5],inactive
same,outcome,[6],inactive
same,outcome,[7],inactive
same,outcome,[8],inactive
same,outcome,[9],inactive
same,outcome,[10],inactive
same,outcome,[12],inactive
same,outcome,[13],inactive
OC(Cn1cncn1)(Cn1cncn1)c1ccc(F)cc1F,inclusion score,[1],2
same,outcome,[5],inactive
same,outcome,[6],inactive
same,outcome,[7],inactive
same,outcome,[8],inactive
same,outcome,[9],inactive
same,outcome,[10],inactive
same,outcome,[11],inactive
same,outcome,[12],inactive
CCN(Cc1ccncc1)C(=O)C(CO)c1ccccc1 (configuration not stated),inclusion score,[1],1
same,survival,[2],16.4 (inactive)
same,inhibition,[3],-6% (inactive)
same,fluorescence ratio (interference),[4],0.9 (inactive)
same,outcome,[13],inactive
CS(=O)(=O)OCCCCOS(C)(=O)=O,inclusion score,[1],2
same,outcome,[5],inactive
same,outcome,[6],inactive
same,outcome,[7],inactive
same,outcome,[8],inactive
same,outcome,[9],inactive
same,outcome,[10],inactive
same,outcome,[11],inactive
same,outcome,[12],inactive
same,inhibition,"[14]; BGB combo, at 5 µM",-31.6% and -3.19%
same,inhibition,[14]; at 0.5 µM,-10.4% (inactive) and -1.57% (inactive)
same,inhibition,"[14]; cisplatin combo, at 5 µM",-3.41% and -6.58%
same,inhibition,[14]; [21],-9.64% and 2.06%
same,inhibition,[14]; [22],-8.9% and -4.87%
same,inhibition,"[14]; single agent, at 5 µM",0.973% and 14.4%
same,inhibition,[15]; at 0.5 µM,-13.7% (inactive) and -24.5% (inactive)
same,inhibition,[15]; [23],-7.13% and -11.8%
same,inhibition,[15]; [24],-41.7% and -21.3%
same,inhibition,[15]; [25],-51.5% and 4.47%
same,inhibition,[16]; at 0.5 µM,-4.73% (inactive) and 3.45% (inactive)
same,inhibition,[16]; [26],-9.57% and -1.65%
same,inhibition,[16]; [27],-6.08% and 4.44%
same,inhibition,[16]; [28],-0.002% and 1.89%
same,inhibition,[16]; [29],-32.8% and 17%
same,inhibition,"[16]; single agent, at 5 µM",-0.247% and 3.08%
same,inhibition,[17]; at 0.5 µM,-11.8% (inactive) and -10.9% (inactive)
same,inhibition,[17]; [30],-20.7% and -8.16%
same,inhibition,[17]; [31],10.5% and 6.58%
same,inhibition,[17]; [32],-15.8% and -27%
same,inhibition,[17]; [33],-17.4% and 2.99%
same,inhibition,[18]; at 0.5 µM,3.5% (inactive) and 8.55% (inactive)
same,inhibition,[18]; [34],-11.9% and 10.4%
same,inhibition,"[18]; cisplatin combination, at 5 µM",13.1% and -35.4%
same,inhibition,[18]; [35],-26.6% and 22.9%
same,inhibition,"[18]; single agent, at 5 µM",10.9% and -3.7%
same,inhibition,[19]; at 0.5 µM,-11.1% (inactive) and -2.44% (inactive)
same,inhibition,"[19]; cisplatin combo, at 5 µM",-65.6% and 7.8%
same,inhibition,[19]; [36],-1.43% and 7.53%
same,inhibition,[19]; [24],-15.9% and -14.5%
same,inhibition,"[19]; single agent, at 5 µM",-7.92% and -9.74%
same,inhibition,[20]; at 0.5 µM,-1.43% (inactive) and -28.8% (inactive)
same,inhibition,[20]; [21],-7.16% and 14.9%
same,inhibition,[20]; [22],-0.178% and -50.7%
same,inhibition,"[20]; single agent, at 0.05 µM",-16.2% and -23.2%
same,inhibition,"[20]; single agent, at 5 µM",-7.55% and 21.7%
